From the antibiotic and cytotoxicity screens of Wong et al. (2023)
In all, about 39,000 compounds went through this assay and about 3,300 (8.5%) were called active. What follows is part of a selection rich in actives, with near analogues and random picks from the rest.

What follows are compounds tested on HepG2 (assay: cytotoxicity call (relative viability < 0.9)). Settings: 10 µM.

Structure (SMILES)	cytotoxicity call
C[C@H](CO)N1C[C@H](C)[C@H](CN(C)C(=O)Cc2ccccc2)OCCCC[C@H](C)Oc2ccc(NC(=O)Nc3ccc(F)cc3)cc2C1=O	inactive
CC(C)=CCCC(C)=CCO	active
Cc1noc(C)c1NC(=O)N(C)C[C@@H]1OCCCC[C@H](C)Oc2ccc(NC(=O)c3ccccc3)cc2C(=O)N([C@@H](C)CO)C[C@H]1C	inactive
C[C@@H]1CN([C@H](C)CO)C(=O)c2cc(C#Cc3cccnc3)cnc2O[C@H]1CN(C)S(=O)(=O)c1ccccc1F	inactive
Cc1noc(C)c1NC(=O)Nc1ccc2c(c1)C(=O)N([C@H](C)CO)C[C@@H](C)[C@H](CN(C)Cc1ccc(Cl)c(Cl)c1)OCCCC[C@@H](C)O2	inactive
Cc1cccn2c(CN)cnc12	inactive
C[C@H]1CN([C@@H](C)CO)C(=O)CCCn2cc(nn2)CO[C@@H]1CN(C)C(=O)Nc1cccc2ccccc12	inactive
Cc1noc(C)c1S(=O)(=O)Nc1ccc2c(c1)C(=O)N([C@H](C)CO)C[C@H](C)[C@@H](CN(C)Cc1ccc(Cl)c(Cl)c1)OCCCC[C@@H](C)O2	inactive
Clc1ccc2c(c1)C(N1CCNCC1)=Nc1ccccc1O2	active
C[C@H](CO)N1C[C@H](C)[C@H](CN(C)C(=O)Nc2ccccc2)Oc2ccc(NC(=O)CCCN(C)C)cc2C1=O	inactive
CCOC(=O)c1c[nH][nH]c1=O	inactive
COc1ccc(NC(=O)Nc2ccc3c(c2)C(=O)N([C@@H](C)CO)C[C@H](C)[C@H](CN(C)Cc2ccccc2)OCCCC[C@@H](C)O3)cc1	inactive
C[C@@H]1CCCCO[C@@H](CN(C)CC2CCCCC2)[C@H](C)CN([C@@H](C)CO)C(=O)c2cc(NC(=O)C3CCCCC3)ccc2O1	inactive
C[C@@H]1CN([C@H](C)CO)C(=O)c2cc(NS(=O)(=O)c3ccc(Cl)cc3)ccc2O[C@@H](C)CCCCO[C@H]1CN(C)S(=O)(=O)c1ccc(Cl)cc1	inactive
COc1ccc(CN(C)C[C@@H]2OCCCC[C@@H](C)Oc3ccc(NS(=O)(=O)c4ccc(Cl)cc4)cc3C(=O)N([C@H](C)CO)C[C@H]2C)cc1	inactive
CC(C)NC(=O)Nc1ccc2c(c1)CC(=O)N([C@@H](C)CO)C[C@@H](C)[C@@H](CN(C)Cc1ccc(Oc3ccccc3)cc1)O2	inactive
CO[C@@H]1CN(C)C(=O)c2ccc(NS(=O)(=O)c3ccccc3)cc2OC[C@H](C)N(C(=O)NC(C)C)C[C@@H]1C	inactive
CC(=O)N(C)C[C@H]1Oc2ncc(C#C[C@@H](C)O)cc2C(=O)N([C@@H](C)CO)C[C@H]1C	inactive
C[C@H](CO)N1C[C@H](C)[C@H](CN(C)S(=O)(=O)c2ccc3c(c2)OCCCO3)OCc2cnnn2CCCC1=O	inactive
Cc1noc(C)c1NC(=O)N(C)C[C@@H]1OCCCC[C@@H](C)Oc2ccc(NC(=O)C3CCCCC3)cc2C(=O)N([C@H](C)CO)C[C@H]1C	inactive
CC(=O)Nc1cc(C(C)C)c(C(C)C)cc1C(C)C	inactive

Structure (SMILES)	cytotoxicity call
Cc1noc(C)c1NC(=O)Nc1ccc2c(c1)C(=O)N([C@@H](C)CO)C[C@@H](C)[C@@H](CN(C)Cc1ccc(Cl)c(Cl)c1)OCCCC[C@@H](C)O2	active
Cc1ccc(S(=O)(=O)Nc2ccc3c(c2)C(=O)N([C@H](C)CO)C[C@H](C)[C@@H](CN(C)S(=O)(=O)c2ccc(Cl)cc2)OCCCC[C@@H](C)O3)cc1	active
CO[C@H](C(=O)N(C)C[C@H]1OCc2ccccc2-c2c(n(C)c3ccccc23)C(=O)N([C@@H](C)CO)C[C@@H]1C)c1ccccc1	inactive
C[C@@H]1CN([C@H](C)CO)C(=O)c2cccc(NC(=O)C3CCCCC3)c2O[C@@H]1CN(C)Cc1ccc(Oc2ccccc2)cc1	inactive
Cc1ccc(S(=O)(=O)N(C)C[C@@H]2Oc3c(NC(=O)Nc4cccc5ccccc45)cccc3C(=O)N([C@H](C)CO)C[C@H]2C)cc1	inactive
COc1ccc(S(=O)(=O)Nc2cccc3c2O[C@H](CN(C)Cc2ccc(-c4ccccc4)cc2)[C@@H](C)CN([C@H](C)CO)C3=O)cc1	active
C[C@@H]1CN([C@@H](C)CO)C(=O)c2cccc(NS(=O)(=O)c3cccs3)c2O[C@@H]1CN(C)S(C)(=O)=O	inactive
COc1cccc(NC(=O)N(C)C[C@H]2Oc3cc(C#Cc4ccncc4)ccc3S(=O)(=O)N([C@H](C)CO)C[C@@H]2C)c1	active
C[C@@H]1O[C@@H](O[C@@H]2C=C(CO)[C@H]3[C@H](O[C@@H]4O[C@H](CO)[C@@H](O)[C@H](O)[C@H]4O)OC=C[C@H]32)[C@H](O)[C@H](O)[C@H]1OC(=O)/C=C/c1ccccc1	inactive
CCCNC(=O)N1C[C@]2(CCN(CC2)S(=O)(=O)c2ccccc2)c2c(n(c3cc(ccc23)OC)C)[C@H]1CO	inactive
C[C@H](CO)N1C[C@H](C)[C@@H](CN(C)S(=O)(=O)c2ccccc2F)Oc2ncc(Br)cc2C1=O	inactive
C[C@H](CO)N1C[C@H](C)[C@@H](CN(C)Cc2ccc3c(c2)OCO3)OCCCC[C@H](C)Oc2ccc(NC(=O)Nc3ccc(C(F)(F)F)cc3)cc2C1=O	active
COc1ccc(CN(C)C[C@@H]2OCCCC[C@H](C)Oc3ccc(NC(=O)Nc4c(C)noc4C)cc3C(=O)N([C@H](C)CO)C[C@H]2C)cc1	inactive
C[C@@H]1CN([C@H](C)CO)C(=O)Cc2cc(NS(C)(=O)=O)ccc2O[C@@H]1CN(C)C(=O)Nc1ccc2c(c1)OCO2	inactive
C[C@@H]1CCCCO[C@@H](CN(C)Cc2ccc(C(F)(F)F)cc2)[C@@H](C)CN([C@H](C)CO)C(=O)c2cc(N(C)C)ccc2O1	inactive
C[C@H]1CN([C@@H](C)CO)C(=O)c2cccc(NC(=O)Nc3ccc(C(F)(F)F)cc3)c2O[C@@H]1CN(C)C(=O)Nc1ccc(C(F)(F)F)cc1	active
C[C@@H]1C[C@H]1C(=O)O	inactive
C[C@@H]1CCCCO[C@H](CN(C)C(=O)Nc2cccc3ccccc23)[C@H](C)CN([C@H](C)CO)C(=O)c2cc(NS(=O)(=O)c3ccc(Cl)cc3)ccc2O1	active
CN(C)CC#Cc1ccc([C@H]2[C@H](CO)N3C(=O)CN(C(=O)CN(C)C)C[C@@H]23)cc1	inactive
O=C(NC(Cc1cc(=O)[nH]c2ccccc12)C(=O)O)c1ccc(Cl)cc1 (configuration not stated)	active
COc1ccc(S(=O)(=O)Nc2ccc3c(c2)CC(=O)N([C@@H](C)CO)C[C@H](C)[C@H](CN(C)S(=O)(=O)c2ccccc2)O3)cc1	inactive

Structure (SMILES)	cytotoxicity call
C[C@H]1CN([C@@H](C)CO)C(=O)CCCn2cc(nn2)CO[C@@H]1CN(C)C(=O)Nc1ccnc(N2CCOCC2)c1	inactive
C[C@@H]1CCCCO[C@@H](CN(C)C(=O)NC2CCCCC2)[C@H](C)CN([C@H](C)CO)C(=O)c2cc(NC(=O)Nc3cccc4ccccc34)ccc2O1	inactive
C[C@H](CO)N1C[C@H](C)[C@@H](CN(C)Cc2ccc(Cl)c(Cl)c2)OCCCC[C@H](C)Oc2ccc(NS(=O)(=O)c3ccccc3)cc2C1=O	active
Cc1noc(C)c1S(=O)(=O)Nc1ccc2c(c1)CC(=O)N([C@H](C)CO)C[C@@H](C)[C@H](CN(C)Cc1ccc(Oc3ccccc3)cc1)O2	inactive
CSc1cc(-c2ccc(Cl)cc2)nc(-c2cccs2)c1	inactive
C[C@H](CO)N1C[C@H](C)[C@@H](CN(C)Cc2ccc(C(=O)Nc3ccccc3N)cc2)Oc2c(NC(=O)Nc3ccc4c(c3)OCO4)cccc2C1=O	inactive
C[C@@H]1CCCCO[C@H](CN(C)Cc2ccc(C(=O)O)cc2)[C@H](C)CN([C@@H](C)CO)C(=O)c2cc(NC(=O)NC3CCCCC3)ccc2O1	inactive
C[C@@H]1CN([C@H](C)CO)C(=O)Cc2cc(NC(=O)Nc3ccccc3)ccc2O[C@H]1CN(C)Cc1ccc(Oc2ccccc2)cc1	active
CC1(C)CC[C@]2(C(=O)O[C@@H]3O[C@H](CO)[C@@H](O)[C@H](O)[C@H]3O)CC[C@]3(C)C(=CC[C@H]4[C@@]5(C)CC[C@@H](O[C@@H]6O[C@H](C(=O)O)[C@@H](O[C@@H]7OC[C@@H](O)[C@H](O)[C@H]7O)[C@H](O[C@@H]7OC[C@](O)(CO)[C@H]7O)[C@H]6O)C(C)(C)[C@@H]5CC[C@]43C)[C@@H]2C1	inactive
C[C@@H]1CN([C@@H](C)CO)C(=O)CCCn2nncc2CO[C@@H]1CN(C)C(=O)Nc1ccc2c(c1)OCCO2	inactive
C[C@@H]1CN([C@@H](C)CO)C(=O)c2cc(NC(=O)Nc3ccc4c(c3)OCO4)ccc2O[C@H]1CN(C)Cc1ccc(-c2ccccc2)cc1	active
C[C@@H]1CCCCO[C@@H](CN(C)C(=O)Nc2cccc3ccccc23)[C@H](C)CN([C@@H](C)CO)C(=O)c2cc(NS(=O)(=O)c3ccc(Cl)cc3)ccc2O1	inactive
CCC(=C(c1ccccc1)c1ccc(OCCN(C)C)cc1)c1ccccc1.O=C(O)CC(O)(CC(=O)O)C(=O)O	inactive
C[C@H](CO)N1C[C@H](C)[C@@H](CN(C)C(=O)Nc2cccc(Oc3ccccn3)c2)OCc2cnnn2CCCC1=O	inactive
COc1ccc([Si](C)(C)[C@@H]2[C@@H](CCn3cc([C@H](O)c4ccccc4)nn3)O[C@]3(C(=O)N(Cc4cccc(N5C(=O)c6cccc7cccc5c67)c4)c4ccccc43)[C@H]2C)cc1	inactive
C[C@@H]1CN([C@H](C)CO)C(=O)Cc2cc(NC(=O)Nc3ccc(C(F)(F)F)cc3)ccc2O[C@@H]1CN(C)Cc1ccncc1	active
O=C(O)COCC(=O)NCc1ccco1	inactive
CNC1CCC(c2ccc(Cl)c(Cl)c2)c2ccccc21.Cl (configuration not stated)	active
COc1ccc(-c2coc3cc(O)ccc3c2=O)c(O)c1O	inactive
Cc1ccc(S(=O)(=O)Nc2ccc3c(c2)C(=O)N([C@H](C)CO)C[C@@H](C)[C@H](CN(C)Cc2ccc4c(c2)OCO4)OCCCC[C@H](C)O3)cc1	active
